16 compounds from PubChem BioAssay (NCATS) can be followed below.

The source made the active and inactive calls. Where a call stands in place of a potency, no number is given. Calls follow the shape of the dose curve; as a rule, active = well fitted inhibition curve with a large enough effect; inconclusive = small, poorly fitted or top-dose-only effect; inactive = flat fitted curve, though single readings scatter.
Potency is read from the fitted curve at half-maximal effect.

Phosphoglycerate kinase, glycosomal (Trypanosoma brucei brucei), sequence (P07378 whole entry, looked up): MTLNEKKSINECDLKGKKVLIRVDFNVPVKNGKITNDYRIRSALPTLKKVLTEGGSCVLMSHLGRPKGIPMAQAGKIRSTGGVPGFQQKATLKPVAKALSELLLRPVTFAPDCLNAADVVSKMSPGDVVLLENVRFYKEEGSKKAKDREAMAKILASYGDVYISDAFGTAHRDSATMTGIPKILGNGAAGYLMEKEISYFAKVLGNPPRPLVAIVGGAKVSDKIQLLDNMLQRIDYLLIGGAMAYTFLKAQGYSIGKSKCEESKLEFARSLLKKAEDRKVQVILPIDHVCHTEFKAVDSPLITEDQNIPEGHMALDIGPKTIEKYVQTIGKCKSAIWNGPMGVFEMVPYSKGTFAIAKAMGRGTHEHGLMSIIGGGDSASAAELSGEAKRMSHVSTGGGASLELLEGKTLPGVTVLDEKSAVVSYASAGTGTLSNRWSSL

This test has as its target Phosphoglycerate kinase, glycosomal (Trypanosoma brucei brucei) (UniProt P07378). Put plainly: qHTS Validation Assay to Find Inhibitors of Phosphoglycerate Kinase (AID 504547). The note with it: enzymatic PGK inhibition, coupled luminescence read-out; series mostly up to 57.5 µM. The source says: NIH Molecular Libraries Probe Production Network [MLPCN]
NIH Chemical Genomics Center [NCGC]
PI Name: Malcolm Walkinshaw, University of Edinburgh
Several species of the Trypanosomatidae family of parasitic protozoans cause a spectrum of diseases
throughout the tropical and subtropical world. Sleeping sickness, caused by two subspecies of Trypanosoma brucei, is endemic to areas of sub-Saharan Africa, while Chagas disease, a manifestation of Trypanosoma cruzi infection, is prevalent throughout Central and South America. In addition, many species of Leishmania are responsible for a range of cutaneous and visceral diseases, causing ulcers, destructive lesions and kalaazar, a lethal infection of the viscera. Collectively, these organisms infect 30 million people worldwide (~500 million live in endemic areas), and account for ~130,000 deaths annually. Given their debilitating and prevalent nature, trypanosomatid parasites impose a heavy medical, economic and social burden on entire populations, primarily in the developing world. The problem is further exacerbated by the fact that existing treatments have progressed little in the past 50 years, and current drugs show high toxicity and poor efficacy.
Blood-stream stages of T. brucei are entirely dependent on glycolysis as a source of ATP, and the tricarboxylic acid cycle and oxidative phosphorylation are both repressed. Glycolysis in axenically cultured T. cruzi, representing the intracellular pathogenic stage, is also essential for these parasites. […] Previous studies have shown that the glycolytic enzyme, phosphoglycerate kinase (PGK), is a viable target for drugs to kill these parasites.
NCGC Assay Protocol Summary:
Briefly, 3ul of substrate/PGK buffer (columns 1,2,5-48) are dispensed into Greiner white solid bottom 1536-well assay plates; columns 3-4 receive only TEA buffer as 0x PGK controls. Compounds are then transferred via Kalypsys pin tool equipped with 1536-pin array (10nl slotted pins, V&P Scientific, San Diego, CA). Following addition of compound, 1ul of GAPDH (100nM final concentration, all columns) is added to initiate the reaction (this upstream coupling enzyme is necessary for in-well production of PGK substrate, 1,3-bisphosphoglycerate (1,3-BPG), which is unstable and not commercially available). The plates are then incubated at room temperature for 60 minutes. Kinase-Glo Plus reagent is added (2ul) and plates incubated for 10 minutes, before being transferred to a ViewLux high-throughput CCD imager (PerkinElmer) wherein single end-point measurements of luminescence are acquired using a clear filter. All reagents are diluted in an assay buffer consisting of 100mM TEA (pH 7.6), 5mM MgCl2 and 0.01% Tween-20.
For the compound `CCN(CC)CC#CCOC(=O)C(O)(c1ccccc1)C1CCCCC1` (stereo unspecified), the Potency entry is “inactive”.

On to `CCCCS(=N)(=O)CCC(N)C(=O)O` (stereo unspecified), for which the Potency entry was “inactive”.

As for `CC1CC2C3CCC4=CC(=O)C=C[C@]4(C)[C@@]3(F)[C@@H](O)C[C@]2(C)[C@@]1(O)C(=O)CO` (stereo partly specified), the Potency result was “inactive”.

As for `O=C(O)C1CCCN(CCC=C(c2ccccc2)c2ccccc2)C1` (stereo unspecified), the Potency entry was “inactive”.

As for `NC(=O)c1cccc(N)c1`, the Potency entry is “inactive”.

Regarding `N[C@@H](Cc1ccc(O)c(O)c1)C(=O)O`, the Potency was 9.53 µM (active).

As for `CCN(CC)CCn1c(=O)c(Cc2ccc(OC)cc2)nc2ccccc21`, the Potency result was “inactive”.

With `Cc1ccc(S(=O)(=O)N[C@@H](Cc2ccccc2)C(=O)CCl)cc1`, the Potency entry is “inactive”.

In the case of `NC(=O)c1ccc2[nH]ccc2c1`, the Potency entry was “inactive”.

For the compound `COc1cc2nc(N3CCCN(C)CC3)nc(NC3CCN(Cc4ccccc4)CC3)c2cc1OC`, the Potency result was “inactive”.

Regarding `COc1cc2ncnc(Nc3cccc(Cl)c3)c2cc1OC`, the Potency entry was “inactive”.

As to `CC1=C(C(=O)O)N2C(=O)[C@@H](NC(=O)C(N)c3ccccc3)[C@H]2SC1` (stereo partly specified), the Potency entry is “inactive”.

In the case of `CCN1CCCC1CNC(=O)c1cc(S(N)(=O)=O)ccc1OC` (stereo unspecified), the Potency result was “inactive”.

Regarding `CC(C)NCC(O)c1ccc(NS(C)(=O)=O)cc1` (stereo unspecified), the Potency entry was “inactive”.

As for `OCc1ccc(-c2nn(Cc3ccccc3)c3ccccc23)o1`, the Potency entry was “inactive”.

`CC(=O)[C@H]1CC[C@H]2[C@@H]3CCC4=CC(=O)CC[C@]4(C)[C@H]3CC[C@]12C`: the Potency entry was “inactive”.
